ERb SRC1 inh: ER-beta (human) coactivator binding inhibition; AID 633; TR-FRET ER-beta LBD / SRC1-Cy5 peptide binding; receptor agonist-loaded with 1 µM estradiol; actives 1.3% (n = 86,000); Q92731; inhibition, % at 25.6 µM;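 active means compounds whose percent inhibition of the receptor-coactivator binding signal exceeds about 50% in the single-dose screen, limit read from the data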;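 further: 0% = receptor plus peptide wells without compound and 100% = peptide-only wells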
EphB4 antag: antagonists of human EphB4-ephrin-B2 interaction | AID 720 | P54760 | inhibition, % at 7 µM | actives 0.15% (n = 97,000) | EphB4 LBD / TNYL-RAW-Alexa532 peptide, fluorescence polarization;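 active means inhibition above the screen-wide mean inhibition plus 3 SD, cut at about 15% in these data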;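 further: 0% = DMSO wells and 100% = excess unlabeled TNYL-RAW peptide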
ERa SRC1 pot: ER-alpha (human) coactivator binding potentiation; TR-FRET ERalpha-LBD/SRC-Cy5 coactivator binding, 2 h; 100 = basal binding, no effect; P03372; coactivator binding (% of control), % at 25.6 µM; actives 1.3% (n = 86,000); in the data active means activity above about 200%;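 further: binding measured in presence of low estradiol as agonist stimulus; 0% = peptide alone without receptor and 100% = receptor with peptide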
Target sequence (P03372 whole entry, looked up, the tested form may be a part): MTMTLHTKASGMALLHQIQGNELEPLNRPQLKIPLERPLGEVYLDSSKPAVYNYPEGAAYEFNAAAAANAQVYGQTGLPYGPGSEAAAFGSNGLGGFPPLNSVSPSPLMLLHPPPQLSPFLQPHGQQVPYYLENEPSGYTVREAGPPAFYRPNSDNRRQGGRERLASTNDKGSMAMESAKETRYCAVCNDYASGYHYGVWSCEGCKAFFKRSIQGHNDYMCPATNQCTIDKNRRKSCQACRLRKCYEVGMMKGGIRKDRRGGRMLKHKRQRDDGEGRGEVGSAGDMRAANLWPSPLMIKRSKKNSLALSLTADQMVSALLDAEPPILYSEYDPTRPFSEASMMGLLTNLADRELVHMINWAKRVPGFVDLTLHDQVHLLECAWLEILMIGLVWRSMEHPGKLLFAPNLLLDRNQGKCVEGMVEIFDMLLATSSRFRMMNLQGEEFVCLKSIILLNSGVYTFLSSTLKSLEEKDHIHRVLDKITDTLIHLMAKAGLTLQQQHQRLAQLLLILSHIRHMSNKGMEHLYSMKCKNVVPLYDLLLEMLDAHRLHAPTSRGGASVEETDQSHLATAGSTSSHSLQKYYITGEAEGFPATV
ERa coact inh: blocks coactivator binding to human estrogen receptor alpha; TR-FRET ER-alpha LBD / SRC-1 peptide, estradiol-bound; AID 629; P03372; actives 1.7% (n = 86,000); inhibition, % at 25.6 µM; in the data active means inhibition above about 50%;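 further: 0% = receptor plus peptide control and 100% = peptide only without receptor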
* = called active by the depositor; . = not tested or not shown; [ ] = another dose, or the depositor's remark. A selection: hits, their analogues and other compounds. The true share with any hit is near 2.8%.

SMILES	ERb SRC1 inh	EphB4 antag	ERa SRC1 pot	ERa coact inh
CN1CCN(c2nc(C#N)cc(-c3ccccc3)n2)CC1	-7	5	101	-5
CCCOC(=O)CSc1nc(N)c(C#N)c(-c2ccco2)c1C#N	22	-3	120	4
COc1ccc(-c2noc(CCC(=O)Nc3nc4ccccc4s3)n2)cc1	-2	-1	208*[fluorescence artefact?]	14
Cc1cc2oc(=O)cc(CN3CCN(Cc4ccccc4)CC3)c2cc1Cl	2	-4	120	4
O=C(CSc1nnc(Cc2ccccc2)o1)Nc1ccc2c(c1)OCO2	4	-5	84	-2
COc1ccc(OC)c(NC(=O)CSc2nc(C)cs2)c1	.	-1	.	.
CCSc1cnn(-c2ccccc2)c(=O)c1SCC	-10	1	109	-6
Cc1cc(=O)oc2c(CN3CCC(C)CC3)c(O)c(Cl)cc12	69*[fluorescence artefact?]	-3	41	67*
Cc1ccc(-c2cc(-c3ccc(Cl)cc3)c(C#N)c(N)n2)o1	24	1	75	40
COc1cc2c(C#N)c(N3CCOCC3)nc(N)c2c(N)n1	75*[fluorescence artefact?]	-3	95	1
Cc1ccc(S(=O)(=O)Cc2ccc(C(=O)O)o2)cc1	76*	3	25	69*
COc1cccc2cc(-c3cn4ccc(C)cc4n3)c(=O)oc12	53*[fluorescence artefact?]	-5	61	74*
CCOC(=O)C1CCN(C(=O)C2CC(=O)N(c3ccc(C)cc3)C2)CC1 (stereo not given)	2	-7	99	-6
Fc1cccc(CSc2ncnc3c2oc2ccccc23)c1	57*[fluorescence artefact?]	-4	402*[fluorescence artefact?]	47
CCCC1(C(=O)O)NC(c2ccccc2O)C2C(=O)N(Cc3ccccc3)C(=O)C21 (stereo not given)	-3	1	115	6
COc1cc(NC(=O)c2cccs2)c(C(=O)OCC(=O)NCc2ccco2)cc1OC	42	.	89	79*
N#Cc1nc(-c2ccc(OCc3ccccc3)cc2)oc1N1CCC(C(N)=O)CC1	44	5	250*[fluorescence artefact?]	59*[fluorescence artefact?]
Cc1ccc(-n2nnnc2SCC(=O)Nc2cccc(NC(=O)c3ccco3)c2)cc1C	35	1	123	79*
CCN(CC(=O)NCc1ccc(F)cc1)CC(O)COCc1cccc(OC)c1 (stereo not given)	-1	-2	117	-7
Cc1ccccc1N=C1NC(=O)CC(c2ccccc2)S1 (stereo not given)	.	-1	.	.
CCCSc1nnc(Cn2c(=O)sc3ccccc32)n1-c1ccccc1	86*[fluorescence artefact?]	-6	126	-7
CCCOC(=O)C(C)n1cnc2sc(C)c(C)c2c1=O (stereo not given)	.	16*	.	.
Cc1ccc(S(=O)(=O)CC#CCOC(=O)c2ccc([N+](=O)[O-])cc2)cc1	17	6	125	15
CCOC(=O)C1CCN(C(=O)Nc2ccc3nc(-c4ccco4)c(-c4ccco4)nc3c2)CC1	95*[fluorescence artefact?]	4	31	96*[fluorescence artefact?]
CCCCCCNC(=O)c1c(N)n(/N=C/c2ccco2)c2nc3ccccc3nc12	.	-4	.	.
SMILES	ERb SRC1 inh	EphB4 antag	ERa SRC1 pot	ERa coact inh
Cc1nnc2sc(-c3ccc(NC(=O)c4ccc(-c5ccc(Br)cc5)o4)cc3)nn12	48	-5	122	69*
COc1cc(-c2nc(-c3ccc(NC(=O)c4ccc(Br)o4)cc3)no2)cc(OC)c1OC	33	-3	227*[fluorescence artefact?]	72*[fluorescence artefact?]
CCN(CC)S(=O)(=O)c1ccc(Oc2ccccc2)cc1	-7	-5	97	-1
CN1CCN(C(=S)NCCc2ccccc2)CC1	.	3	.	.
c1coc(-c2nc3ccccc3nc2-c2ccco2)c1	93*[fluorescence artefact?]	.	28	84*[fluorescence artefact?]
CCCC(=O)c1c[nH]c(C(=O)NCCc2ccccn2)c1	.	-10	.	.
CC1(C)CC2CC(C)(CN2S(=O)(=O)c2cccc(N)c2)C1 (stereo not given)	0	4	237*[fluorescence artefact?]	-8
O=C(CSc1ncnc2c1oc1ccccc12)c1cccs1	13	7	283*[fluorescence artefact?]	8
CC(=O)Nc1cccc(C(=O)Nc2ccccc2C(=O)O)c1	-6	-7	116	-3
CC(C)c1ccc(Nc2cnn(C34CC5CC(CC(CC(=O)O)(C5)C3)C4)c(=O)c2Cl)cc1	-4	6	133	-4
CN(C)S(=O)(=O)c1cccc(C(=O)NCc2cccs2)c1	8	3	118	6
O=C(NCC1CCCO1)C1CCN(C(=O)c2ccc(Br)cc2)CC1 (stereo not given)	13	-2	104	15
Cc1cc(=O)oc2cc(OCC3CC(c4ccc(N(C)C)cc4)=NO3)ccc12 (stereo not given)	27	-6	153	51*[fluorescence artefact?]
NC(=O)COc1ccc(C2c3c(oc4ccccc4c3=O)C(=O)N2CC2CCCO2)cc1 (stereo not given)	70*	-3	61	70*
Cc1ccc(/C=C2\OC(=O)c3ccccc32)cc1	.	-11	.	.
COCCCn1c(SCC(=O)n2c(C)c(C)c3ccccc32)nnc1-c1ccoc1C	9	-4	108	-21
CCOc1cccc2cc(-c3cn4cc(C)ccc4n3)c(=O)oc12	50*	-4	126	81*
CCC(=O)Nc1ccc(C(=O)Cn2nc(C(=O)O)c3ccccc3c2=O)cc1	61*	.	51	77*[fluorescence artefact?]
O=C(NNC(=O)c1ccc(SCC2CCCO2)c([N+](=O)[O-])c1)c1ccc(Cl)c([N+](=O)[O-])c1 (stereo not given)	18	-9	62	51*
Cc1onc(-c2c(F)cccc2Cl)c1C(=O)NC1CCSC1=O (stereo not given)	23	-9	115	-9
CC12CN3CC(C)(CN(C1)C3c1ccccc1Cl)C2O (stereo not given)	.	11	.	.
CCOc1cc(NC(=O)c2cccs2)c(OCC)cc1NC(=O)c1ccco1	65*	-2	75	8
COC(=O)C1=C(C)N(C)C(C)=C(C(=O)OC)C1c1ccccn1	-1	0	120	-9
O=c1/c(=C/c2ccco2)sc2n1CN(c1ccccc1)CN=2	-15	-8	112	-6
Cc1ccc(-c2nn3c(C)nnc3s2)cc1NC(=O)c1ccc(-c2ccc(Cl)cc2Cl)o1	46	.	155	67*[fluorescence artefact?]
SMILES	ERb SRC1 inh	EphB4 antag	ERa SRC1 pot	ERa coact inh
COc1ccc(C2CC(c3c(-c4ccccc4)c4cc(Cl)ccc4[nH]c3=O)=NN2S(C)(=O)=O)cc1OC (stereo not given)	43	-12	131	69*
O=C1CCCC(O)=C1C(C#Cc1ccccc1)C1=C(O)CCCC1=O	52*[fluorescence artefact?]	.	24	34
O=C(CSc1nnc(-c2ccc(S(=O)(=O)N3CCCC3)cc2)o1)N1CCCC1	2	-5	107	1
COc1ccc(OC)c(C(=O)c2ccc(C(=O)N3CCCCC3)cc2)c1	-8	-6	105	-10
O=C(CSCc1ccccc1)NNC(=S)Nc1cccc(Cl)c1Cl	.	5	.	.
CCCCSc1cnn(-c2ccccc2)c(=O)c1SCCCC	26	4	202*	13
Cc1ccccc1NC(=O)CC1SCCNC1=O (stereo not given)	0	2	108	1
